Results as given in PubChem BioAssay (NCI).
Compounds without any hit were thinned out: in the full panel of roughly 79,000, 15% have a hit. Values without a mark were called inactive. Active and inactive are the calls of the source. Cut-off read from the data, not from the text of the source: active = growth inhibition above about 70%; inactive = the rest.

Assays:
[1] = NCI Yeast Anticancer Drug Screen. Data for the rad50 strain (AID 155);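 note: 0% = growth of vehicle-only cultures of the same strain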; settings: S. cerevisiae rad50 strain growth inhibition; at 50.0 µM; active compounds read high
Outline: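 Relative growth inhibition (compound vs vehicle) was measured in yeast with a defined repair-gene alteration.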

[2] = NCI Yeast Anticancer Drug Screen. Data for the mec2-1 strain (AID 157); settings: S. cerevisiae mec2-1 strain, at 50.0 µM, active compounds read high
Outline: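 Each compound was tested on mec2-1 yeast, a strain altered in DNA damage repair or cell cycle control. Growth inhibition is reported relative to vehicle.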

[3] = NCI Yeast Anticancer Drug Screen. Data for the sgs1 mgt1 strain (AID 161);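 note: 0% = growth of cultures given vehicle only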; settings: S. cerevisiae sgs1 mgt1 strain, at 50.0 µM, active compounds read high
Outline: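 Genetically altered yeast, compound exposure, growth inhibition relative to vehicle.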

[4] = NCI Yeast Anticancer Drug Screen. Data for the cln2 rad14 strain (AID 165);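 note: 0% = growth equal to vehicle treated cultures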; settings: S. cerevisiae cln2 rad14 strain, at 50.0 µM, active compounds read high
Outline: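 Test compounds were added to cln2 rad14 yeast cultures; inhibition of growth was then determined by comparison with vehicle treatment.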

[5] = NCI Yeast Anticancer Drug Screen. Data for the bub3 strain (AID 167); settings: S. cerevisiae bub3 mutant strain, at 50.0 µM, active compounds read high
Outline: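 Screening used yeast with an engineered genetic alteration affecting cell cycle control. Compound-exposed cultures were compared with vehicle cultures, and reduced growth was taken as inhibition.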

[6] = NCI Yeast Anticancer Drug Screen. Data for the mlh1 rad18 strain (AID 175); settings: S. cerevisiae mlh1 rad18 strain growth inhibition; at 50.0 µM; active compounds read high
Outline: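 Inhibition values reflect reduced growth of mutant yeast versus vehicle-treated controls following compound exposure; the mutations affect DNA damage repair.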

CS(=O)(=O)C(c1nc2n(c1O)/C(=N/C(=O)Nc1ccc(Cl)cc1)N=N2)c1nc2n(c1O)/C(=N/C(=O)Nc1ccc(Cl)cc1)N=N2
growth inhibition [1]: -14.9% | growth inhibition [2]: 4.5% | growth inhibition [3]: -8.5% | growth inhibition [4]: -16.3% | growth inhibition [5]: 1.3% | growth inhibition [6]: -1.15%

O=C(C=C1CCCCC1)c1ccccc1
growth inhibition [1]: 12.9% | growth inhibition [2]: -6.35% | growth inhibition [3]: 7.45% | growth inhibition [4]: -6.2% | growth inhibition [5]: 2.9% | growth inhibition [6]: 5.25%

COc1ccc(NS(=O)c2ccccc2OC)cc1 (configuration not stated)
growth inhibition [1]: 2.7% | growth inhibition [2]: 4.5% | growth inhibition [3]: 14.3% | growth inhibition [4]: -18.9% | growth inhibition [5]: 8.05% | growth inhibition [6]: 5.5%

CCOC(=O)CNC(N)=O
growth inhibition [1]: 33.6% | growth inhibition [2]: 15.3% | growth inhibition [3]: -19.5% | growth inhibition [4]: 19.4% | growth inhibition [5]: 23.8% | growth inhibition [6]: 5.2%

CCOC(=O)NC(Nc1ccc(F)c(F)c1)(C(=O)OCC)C(F)(F)F (configuration not stated)
growth inhibition [1]: 5.4% | growth inhibition [2]: -1.3% | growth inhibition [3]: -9.1% | growth inhibition [4]: 15.4% | growth inhibition [5]: 9.75% | growth inhibition [6]: 39.5%

O=C(/C=C(\c1ccccc1)C1C2C=CC(C2)C1c1ccccc1)c1ccccc1 (configuration not stated)
growth inhibition [1]: 61.6% | growth inhibition [2]: 64.2% | growth inhibition [3]: 91.7% (active) | growth inhibition [4]: 49% | growth inhibition [5]: 75.2% (active) | growth inhibition [6]: 88.8% (active)

O=C(O)c1cc(=O)c2cc3c(cc2o1)OCc1ccccc1-3
growth inhibition [1]: 13.8% | growth inhibition [2]: -6.15% | growth inhibition [3]: 2.1% | growth inhibition [4]: 19.4% | growth inhibition [5]: -6.5% | growth inhibition [6]: 3.55%

CCOC(=O)CC1OCCO1
growth inhibition [1]: 7.65% | growth inhibition [2]: -3.35% | growth inhibition [3]: -24.7% | growth inhibition [4]: 5.25% | growth inhibition [5]: 2.4% | growth inhibition [6]: -5.15%

Cc1cc(C)c(Br)c(C)c1C
growth inhibition [1]: -17.4% | growth inhibition [2]: 4.15% | growth inhibition [3]: -9.95% | growth inhibition [4]: -53.4% | growth inhibition [5]: 8.5% | growth inhibition [6]: -22.7%

O=[N+]([O-])C(=C(N1CCOCC1)N1CCOCC1)/C(Cl)=C(\Cl)Br
growth inhibition [1]: -19.2% | growth inhibition [2]: -1.1% | growth inhibition [3]: -0.6% | growth inhibition [4]: -14.1% | growth inhibition [5]: 4.5% | growth inhibition [6]: 2.55%

CC(C(=O)c1ccccc1)C(c1ccccc1)N1CCOCC1 (configuration not stated)
growth inhibition [1]: 2.1% | growth inhibition [2]: -7.5% | growth inhibition [3]: -16.3% | growth inhibition [4]: 3.25% | growth inhibition [5]: 6.35% | growth inhibition [6]: -5.15%

ClC(Cl)(Cl)C(c1ccc(Br)cc1)c1ccc(Br)cc1
growth inhibition [1]: -18.1% | growth inhibition [2]: -29.5% | growth inhibition [3]: 1.15% | growth inhibition [4]: -43.3% | growth inhibition [5]: 16.8% | growth inhibition [6]: -0.25%

Brc1cc2c(cc1C1SCCS1)OCO2
growth inhibition [1]: 49.5% | growth inhibition [2]: 20.4% | growth inhibition [3]: 58.5% | growth inhibition [4]: 18.6% | growth inhibition [5]: 28.3% | growth inhibition [6]: 34.6%

COC/C(=N/Nc1ccc([N+](=O)[O-])cc1[N+](=O)[O-])C(C)(C)C
growth inhibition [1]: -2.8% | growth inhibition [2]: 16.4% | growth inhibition [3]: 8.6% | growth inhibition [4]: -26.3% | growth inhibition [5]: -20.9% | growth inhibition [6]: -16.8%

O[C@@H]1C=C(c2ccccc2)[C@H](c2ccccc2)C1
growth inhibition [1]: -3% | growth inhibition [2]: 9.6% | growth inhibition [3]: 9.65% | growth inhibition [4]: -7.9% | growth inhibition [5]: -19.8% | growth inhibition [6]: -1.15%

Cc1ccc(S(=O)(=O)O/C=C2/CCOC2=O)cc1
growth inhibition [1]: 29.6% | growth inhibition [2]: 43.2% | growth inhibition [3]: 29.9% | growth inhibition [4]: 28.8% | growth inhibition [5]: 38.2% | growth inhibition [6]: 60.9%

COc1ccc(C(=O)C(c2ccc(OC)cc2)C2(O)C(=O)Nc3ccc([N+](=O)[O-])cc32)cc1 (configuration not stated)
growth inhibition [1]: -7.65% | growth inhibition [2]: 1.95% | growth inhibition [3]: 6.2% | growth inhibition [4]: 18.5% | growth inhibition [5]: 5.65% | growth inhibition [6]: 1.4%

c1cnn(C23C4C5C6C4C2C6C53)c1 (configuration not stated)
growth inhibition [1]: -24.4% | growth inhibition [2]: -26.6% | growth inhibition [3]: -18.7% | growth inhibition [4]: -20.5% | growth inhibition [5]: -32.5% | growth inhibition [6]: -38.6%

CC1(C)CC(=O)C(N=Nc2ccccc2)=C(O)C1
growth inhibition [1]: 0.7% | growth inhibition [2]: 2.3% | growth inhibition [3]: -2.55% | growth inhibition [4]: -49.4% | growth inhibition [5]: 24.2% | growth inhibition [6]: -0.75%

CNCC(=O)Nc1ccc2c(c1)C(=O)c1ccc(NC(=O)CNC)cc1C2=O
growth inhibition [1]: 11.5% | growth inhibition [2]: 13.9% | growth inhibition [3]: 19.4% | growth inhibition [4]: -2.25% | growth inhibition [5]: -11.9% | growth inhibition [6]: 23.8%

O=C1OC(=O)C2CCCCC12 (configuration not stated)
growth inhibition [1]: 29.9% | growth inhibition [2]: -11.9% | growth inhibition [3]: -11.4% | growth inhibition [4]: -48.3% | growth inhibition [5]: 8.95% | growth inhibition [6]: 18.9%

c1ccc(-c2cnc(C3CCCCC3)o2)cc1
growth inhibition [1]: 28% | growth inhibition [2]: -14.1% | growth inhibition [3]: 14.8% | growth inhibition [4]: 10.2% | growth inhibition [5]: 17.1% | growth inhibition [6]: 5.55%

COC(=O)c1ccc(C(=O)OC)c2nc3cc(Cl)ccc3nc12
growth inhibition [1]: -7.05% | growth inhibition [2]: -10.2% | growth inhibition [3]: -35.5% | growth inhibition [4]: -29.2% | growth inhibition [5]: -10.6% | growth inhibition [6]: -40.1%

O=C(C[N+]12CN3CN(CN(C3)C1)C2)c1cccc2ccccc12
growth inhibition [1]: 11.2% | growth inhibition [2]: -11.6% | growth inhibition [3]: 9.35% | growth inhibition [4]: -3.2% | growth inhibition [5]: -4.7% | growth inhibition [6]: 14.6%

CCCC(=N)OCC
growth inhibition [1]: -3.45% | growth inhibition [2]: -27.4% | growth inhibition [3]: -20.4% | growth inhibition [4]: -0.45% | growth inhibition [5]: 3.75% | growth inhibition [6]: -5.05%

Cc1cc(S(=O)(=O)Nc2n[nH]c(Nc3ccc(Cl)cc3)n2)c(S)cc1Cl
growth inhibition [1]: -8.1% | growth inhibition [2]: -14.9% | growth inhibition [3]: 6.7% | growth inhibition [4]: 7.05% | growth inhibition [5]: 0.35% | growth inhibition [6]: 17.4%

COC(=O)C1=C(NC(=O)Nc2ccc([N+](=O)[O-])cc2)OC(C)(C)C1c1ccc(Cl)cc1 (configuration not stated)
growth inhibition [1]: 23.6% | growth inhibition [2]: 9.15% | growth inhibition [3]: 6.45% | growth inhibition [4]: -6.1% | growth inhibition [5]: 1.1% | growth inhibition [6]: 29.6%

O=C1OC2(C(F)(F)F)Oc3ccccc3CN2C12CCCCC2 (configuration not stated)
growth inhibition [1]: 17.6% | growth inhibition [2]: 35% | growth inhibition [3]: 11.4% | growth inhibition [4]: 25.1% | growth inhibition [5]: 42.5% | growth inhibition [6]: 13.2%

O=C1C2C3C=CC(C2C(=O)N1CCl)C1C2C(=O)N(CCl)C(=O)C2C31 (configuration not stated)
growth inhibition [1]: 4.2% | growth inhibition [2]: 21.1% | growth inhibition [3]: 7.85% | growth inhibition [4]: -5.85% | growth inhibition [5]: 13.6% | growth inhibition [6]: 18.7%

CC1C=CCC2C(=O)OC(=O)C12 (configuration not stated)
growth inhibition [1]: 10.3% | growth inhibition [2]: -1.65% | growth inhibition [3]: -4.65% | growth inhibition [4]: -3.8% | growth inhibition [5]: -0.75% | growth inhibition [6]: 15.6%

COc1cc(C(=O)CCCC(=O)O)cc(OC)c1OC
growth inhibition [1]: -9.15% | growth inhibition [2]: 3.4% | growth inhibition [3]: 19.6% | growth inhibition [4]: 5.85% | growth inhibition [5]: 16.3% | growth inhibition [6]: 5.3%

N#Cc1ccc(OCCCOc2ccc(C#N)cc2)cc1
growth inhibition [1]: 8.15% | growth inhibition [2]: 12.2% | growth inhibition [3]: 9.65% | growth inhibition [4]: 5.3% | growth inhibition [5]: 46.2% | growth inhibition [6]: -4.15%

CC(C)=Nn1cnc2nccnc2c1=O
growth inhibition [1]: 2.55% | growth inhibition [2]: -6.05% | growth inhibition [3]: -14.2% | growth inhibition [4]: -40% | growth inhibition [5]: -13.3% | growth inhibition [6]: -1.6%

COc1ccc(/C(C)=N/NC(N)=S)cc1OC
growth inhibition [1]: 6.65% | growth inhibition [2]: -17.9% | growth inhibition [3]: 2.45% | growth inhibition [4]: 16% | growth inhibition [5]: -13.3% | growth inhibition [6]: 3.45%

C=C1C(=O)O[C@@H]2[C@@H]3[C@@H](C)C(=O)C=C[C@]3(C)CC[C@@H]12
growth inhibition [1]: -15.9% | growth inhibition [2]: -49.1% | growth inhibition [3]: -11.2% | growth inhibition [4]: 7.05% | growth inhibition [5]: -35.6% | growth inhibition [6]: -14.9%

O=C(CN1C(=O)c2ccccc2C1=O)NC(Cc1ccccc1)C(=O)O (configuration not stated)
growth inhibition [1]: 7.85% | growth inhibition [2]: -6.9% | growth inhibition [3]: -16.9% | growth inhibition [4]: -12.5% | growth inhibition [5]: 10.1% | growth inhibition [6]: -9.65%

O=c1[nH]cc(Cl)cc1Cl
growth inhibition [1]: 0.05% | growth inhibition [2]: 3.85% | growth inhibition [3]: -4% | growth inhibition [4]: -8.35% | growth inhibition [5]: 2.3% | growth inhibition [6]: -1.45%
